From PubChem
ARNT-TACC3 inh: disrupts binding between human ARNT and TACC3; Q9Y6A5; AlphaScreen His-ARNT PAS-B/GST-TACC3 binding, luminescence; TACC3 fragment carries E629A point mutation; inhibition, % at 9.99 µM; actives 0.66% (n = 390,000); AID 623870;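 active = mean inhibition of replicates at least 50% and at least half of replicates each reaching 50%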;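 note: 0% = complete ARNT plus TACC3 wells and 100% = ARNT alone without TACC3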
ERp5 block: ERp5 (human) disulfide isomerase inhibition. Q15084. ERp5 insulin aggregation, absorbance 650 nm, 90 min. inhibition, % at 9.99 µM. actives 0.05% (n = 350,000). AID 651711;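 active = mean replicate inhibition above about 25%, with every replicate also reaching it, limit read from the data, passing the limit was not always enough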
PglD inh: inhibitors of Campylobacter jejuni PglD acetyltransferase; purified PglD enzyme, DTNB colorimetric CoA detection; inhibition, % at 12.5 µM; actives 0.098% (n = 360,000); in the data active = inhibition above about 16%, passing the limit was not always enough
CendR NRP1 mod: alters CendR peptide binding to human NRP-1; O14786; inhibition, % at 25 µM; actives 0.85% (n = 360,000); FAM-RPARPAR peptide binding to NRP-1, fluorescence polarization; AID 602438;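 active = inhibition or corrected inhibition above about 18%, plus a signal ratio from 0.5 to 1.5, limit read from the data, passing the limit was not always enough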
ALR H2O2 inh: inhibitors of human sulfhydryl oxidase ALR; purified ALR, DTT oxidation, H2O2 HRP-luminol luminescence; inhibition, % (concentration not given with the values); P55789; AID 485317; actives 3.8% (n = 290,000);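 active = mean replicate inhibition above about 79%, with every replicate also reaching it, limit read from the data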
PDI turbidity: PDI (human) enzyme inhibition; PDI insulin aggregation turbidity, A650, 90 min; inhibition, % at 10 µM; P07237; actives 0.052% (n = 350,000); AID 588391;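 active = mean inhibition across replicates of 30% or more, whatever share of single replicates reach that level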
Target sequence (P07237 whole entry, looked up): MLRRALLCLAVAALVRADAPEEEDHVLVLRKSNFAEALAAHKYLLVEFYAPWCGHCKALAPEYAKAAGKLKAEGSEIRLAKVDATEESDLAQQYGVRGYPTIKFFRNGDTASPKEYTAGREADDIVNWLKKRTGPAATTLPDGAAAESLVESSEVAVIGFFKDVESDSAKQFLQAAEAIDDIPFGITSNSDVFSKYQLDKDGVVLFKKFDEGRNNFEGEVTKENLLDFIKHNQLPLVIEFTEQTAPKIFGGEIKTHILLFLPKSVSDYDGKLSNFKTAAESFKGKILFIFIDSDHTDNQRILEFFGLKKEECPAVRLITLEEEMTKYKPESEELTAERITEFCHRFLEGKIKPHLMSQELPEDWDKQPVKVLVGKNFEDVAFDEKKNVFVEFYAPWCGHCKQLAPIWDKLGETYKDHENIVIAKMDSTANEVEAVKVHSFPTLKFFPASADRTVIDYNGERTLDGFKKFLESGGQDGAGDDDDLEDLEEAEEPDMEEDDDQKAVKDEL
Starred values were filed as active, the others as inactive; ? = inconclusive; nt = no result shown. Shown is part of a subset that was picked to be rich in hits.

SMILES	ARNT-TACC3 inh	ERp5 block	PglD inh	CendR NRP1 mod	ALR H2O2 inh	PDI turbidity
COc1ccc2c(c1OC)C(=O)N(c1cccc(NC(C)=O)c1)C2	23.0	0.9	-1.6	-3.9	96.8*	9.7
COc1ccc(-c2noc(CCC(=O)NCc3ccco3)n2)cc1	-5.8	6.1	0.1	-0.1	-2.8	13.9
CO[C@H]1CN(C)C(=O)c2ccc(NC(=O)C3CCCC3)cc2OC[C@H](C)N(CCC(F)(F)F)C[C@@H]1C	nt	9.3	nt	nt	nt	nt
CCCCCC/C=N/Nc1nnc(Cc2ccc(OC)c(OC)c2)c(=O)[nH]1	54.0*	0.2	1.0	-5.4	-5.6	-7.3
COc1ccc(CN(C)C[C@H]2Oc3ccc(NS(=O)(=O)c4cn(C)cn4)cc3CC(=O)N([C@@H](C)CO)C[C@H]2C)cc1	nt	4.6	0.1	nt	nt	nt
COc1ccccc1NC(=S)Nc1cccc2cnccc12	75.8*	-8.0	nt	-2.4	0.5	4.9
CN(C)c1ccc(NC2=C([N+](=O)[O-])CS(=O)(=O)C2)cc1	0.0	nt	nt	-0.5	99.1*	-1.6
COc1cc(/C=C2/SC(=S)N(Cc3ccccc3)C2=O)cc(Cl)c1O	1.2	1.7	-3.5	120.4	47.5	-23.3
COc1ccc(NC2CCCN(C(=O)c3cc4ncccn4n3)C2)cc1 (stereo unspecified)	1.7	9.5	-0.7	-0.8	99.7*	-4.1
CCC(=O)Nc1ccc2c(c1)OC[C@H](C)N(Cc1ccccn1)C[C@@H](C)[C@@H](OC)CN(C)C2=O	-6.4	-0.6	5.4	nt	nt	nt
Nc1ccc(-c2nc3ccc(N)cc3s2)cc1	-6.2	?	4.0	-57.2	99.0*	-6.0
Cc1ccc2nc(N3C(=O)C(O)=C(C(=O)c4ccc(C)o4)C3c3ccco3)sc2c1 (stereo unspecified)	7.7	2.0	-3.5	-72.5	2.3	15.7
N#Cc1cccc(-c2ccc([C@H]3[C@@H](CO)N[C@@H]3CNC(=O)C3CCCC3)cc2)c1	nt	2.7	nt	nt	nt	nt
CO[C@H]1CN(C)C(=O)c2ccc(NC(C)=O)cc2OC[C@@H](C)N(CCc2ccccc2)C[C@H]1C	-9.4	3.6	-2.4	nt	nt	nt
c1ccc(N2CCN(c3ccccc3)C2c2ccncc2)cc1	-29.4	2.9	-3.7	-7.9	86.2*	-7.6
COc1ccc(NC(=O)Nc2ccc3c(c2)[C@H]2C[C@H](CC(=O)O)O[C@@H](CO)[C@H]2O3)cc1	-0.2	5.7	1.5	nt	nt	nt
O=C(N[C@@H](Cc1ccccc1)C(=O)CCl)OCc1ccccc1	-4.0	-0.5	-0.2	-3.8	97.5*	17.2
C[C@@H]1CCCCO[C@H](CN(C)C(=O)Nc2ccc3c(c2)OCO3)[C@H](C)CN([C@H](C)CO)C(=O)c2cc(NC(=O)Cc3ccccc3)ccc2O1	-11.2	nt	5.2	nt	nt	nt
CC1(C)CC(NC(=O)c2ccccc2)CC(C)(C)N1	-13.7	1.2	-7.6	19.5	nt	-9.4
COCc1ccccc1Cn1cnc2c1c(=O)n(C)c(=O)n2C	1.1	nt	3.3	35.4*	-18.7	-3.3
C[C@@H]1CN([C@@H](C)CO)C(=O)c2cc(C#CC3CC3)cnc2O[C@H]1CN(C)C(=O)Nc1ccccc1	-5.9	-4.1	-0.2	nt	nt	nt
O=C(C1CC1)N1[C@@H]2CN(S(=O)(=O)c3ccccc3)c3ccccc3[C@@H]2[C@@H]1CO	-3.5	0.2	-15.9	nt	nt	nt
O=[N+]([O-])c1cc2c(cc1/C=N\NS(=O)(=O)c1ccccc1)OCO2	-1.0	nt	-2.3	11.9	0.0	0.2
COc1ccc(NC(=O)CSC2=C(C#N)C(c3ccco3)C3=C(CCCC3=O)N2)c(OC)c1 (stereo unspecified)	nt	14.3	1.3	0.8	13.4	-5.2
CCOc1ccc(CCNC(=O)CS(=O)Cc2nc(-c3ccc(C)cc3)oc2C)cc1OCC (stereo unspecified)	-1.4	4.8	-2.7	-8.7	98.3*	2.7
SMILES	ARNT-TACC3 inh	ERp5 block	PglD inh	CendR NRP1 mod	ALR H2O2 inh	PDI turbidity
O=C(O)c1ccc(N/N=C/c2ccncc2)cc1	-5.4	0.6	nt	-11.4	10.7	16.8
O=C(C[C@@H]1C[C@@H]2c3cc(NC(=O)CC4CC4)ccc3O[C@@H]2[C@H](CO)O1)NCc1ccc(Cl)cc1	-5.4	-2.0	-2.0	nt	nt	nt
Cc1ccc(NC(=O)CSc2nccn2Cc2ccco2)cc1	0.4	8.2	-1.5	-15.1	89.4*	-0.5
O=C(N/N=C/c1cc(Br)ccc1O)c1ccncc1	61.3*	1.2	3.1	-30.1	nt	-0.2
COCC(=O)N(C)C[C@@H]1Oc2cc(C#C[C@@H](C)O)ccc2S(=O)(=O)N([C@H](C)CO)C[C@H]1C	-5.8	1.2	2.8	nt	nt	nt
CCCN(C)C[C@H]1OCc2cnnn2CCCC(=O)N([C@@H](C)CO)C[C@@H]1C	-0.1	6.7	-0.6	nt	nt	nt
CCC(=O)N1[C@@H](CO)[C@@H](c2ccc(-c3cccnc3)cc2)[C@@H]1CN(CC)C(C)=O	-12.3	-1.9	-1.2	nt	nt	nt
CCS(=O)(=O)Nc1ccc2c(c1)C(=O)N(C)C[C@H](OC)[C@@H](C)CN(C(=O)NC(C)C)[C@@H](C)CO2	-5.1	-3.4	1.9	nt	nt	nt
Cc1ccc(N/N=C/c2ccncc2)cc1	3.7	3.6	-4.7	2.7	99.2*	-8.8
COc1cc(C(=O)N/N=C(\Cc2ncc[nH]2)c2ccccc2)cc(OC)c1OC	22.6	4.2	nt	0.7	20.2	-3.7
Cc1cc(NS(=O)(=O)c2ccc(NC(=O)CCCOc3ccccc3C)cc2)nc(C)n1	10.6	0.2	0.8	-10.9	98.8*	8.8
COc1ccccc1NC(=O)CSc1nncn1-c1ccccc1	6.5	5.0	-7.2	2.8	98.1*	-7.7
Cc1ccc(-c2ccc(/C=N/N=C3/NC(=O)C(CC(=O)O)S3)o2)c([N+](=O)[O-])c1 (stereo unspecified)	15.0	nt	nt	6.6	98.9*	0.5
COc1ccc(C(=O)N2CCCC(Nc3ccc(F)cc3)C2)c(OC)c1 (stereo unspecified)	-4.9	2.8	-4.8	-3.1	98.4*	5.1
CCn1nc(NS(=O)(=O)c2ccc([N+](=O)[O-])cc2)c2cc3ccc(C)cc3nc21	1.1	-0.8	-0.6	-4.5	21.4	-6.2
CCCC(=O)Nc1ccc(N2CCCCC2)cc1	-1.4	nt	-20.3	4.7	82.3*	-14.6
Nc1ccc(N=Nc2ccc(N)cc2)cc1	nt	-0.3	nt	-30.9	98.2*	-2.3
CCc1cnc(N2[C@@H](C#N)[C@@H](c3ccc(-c4cccc(F)c4)cc3)[C@@H]2CO)s1	1.7	-1.8	-3.6	nt	nt	nt
CCOC(=O)C1=C(C)N(CCCC(=O)O)C(=O)NC1c1ccccc1 (stereo unspecified)	-0.6	7.7	7.0	29.9*	-0.8	-13.3
CCOc1ccc(NC(=O)CSc2nncc(=O)n2N)cc1	nt	-2.5	7.5	2.9	95.7*	-4.2
O=S(=O)(Nc1ccc(O)cc1)c1cccc2cccnc12	-0.3	-7.5	-2.2	3.3	100.9*	6.0
